Out of some 5,500 compounds screened, about 2,000 (36%) were called active. Not shown: some 18% with an inconclusive outcome. No stated cut-off is given here; in the data, active means normalized growth mostly below about 0.91 (no sharp cut-off); inconclusive means no clear call, values can overlap the other calls; inactive means mostly above about 0.92. The list shows a part of the results.
Assay: chemical genetic growth profiling, strain panel (AID 1159580);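 further: tested at 20 µM; growth read once vehicle control cultures reached saturation at 30 °C; 1 = growth at the plate median or of vehicle wells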
Settings: growth OD

Measured: normalized growth

C[C@H]1CC2C([C@@H](O)C[C@@]3(C)C2CC[C@]3(O)C(=O)CO)[C@@]2(C)C=CC(=O)C=C12 (some centres not stated)
inactive: S. cerevisiae deletion strains, locus YJR075W, strain HOC1, stronger effect = lower value 1.01 | S. cerevisiae deletion strains, locus YKL009W, strain mrt4, stronger effect = lower value 0.997 | S. cerevisiae deletion strains, locus YKL068W, stronger effect = lower value 0.999 | S. cerevisiae deletion strains, locus YKL085W, strain MDH1 (second series), stronger effect = lower value 1 | S. cerevisiae deletion strains, locus YKL085W, strain MDH1, stronger effect = lower value 1 | S. cerevisiae deletion strains, locus YKL160W, strain elf1, stronger effect = lower value 0.975 | S. cerevisiae deletion strains, locus YKL190W, strain CNB1, stronger effect = lower value 0.995 | S. cerevisiae deletion strains, locus YKR001C, strain vps1, stronger effect = lower value 1.02 | S. cerevisiae deletion strains, locus YKR026C, strain gcn3, stronger effect = lower value 0.999 | S. cerevisiae deletion strains, locus YKR091W, strain srl3, stronger effect = lower value 1.01 | S. cerevisiae deletion strains, locus YLL001W, strain dnm1, stronger effect = lower value 0.96 | S. cerevisiae deletion strains, locus YLL026W, stronger effect = lower value 0.982 | S. cerevisiae deletion strains, locus YLL041C, strain sdh2, stronger effect = lower value 1.01 | S. cerevisiae deletion strains, locus YLR027C, strain aat2, stronger effect = lower value 0.985 | S. cerevisiae deletion strains, locus YLR039C, strain RIC1, stronger effect = lower value 0.982 | S. cerevisiae deletion strains, locus YLR058C, strain SHM2, stronger effect = lower value 0.999 | S. cerevisiae deletion strains, locus YLR102C, strain apc9, stronger effect = lower value 1.02 | S. cerevisiae deletion strains, locus YLR113W, strain HOG1, stronger effect = lower value 1.03 | S. cerevisiae deletion strains, locus YLR221C, strain rsa3, stronger effect = lower value 1.01 | S. cerevisiae deletion strains, locus YLR258W, strain gsy2, stronger effect = lower value 1.01 | S. cerevisiae deletion strains, locus YLR262C, strain YPT6 (second series), stronger effect = lower value 0.968 | S. cerevisiae deletion strains, locus YLR262C, strain YPT6, stronger effect = lower value 0.996 | S. cerevisiae deletion strains, locus YLR268W, strain sec22, stronger effect = lower value 1.07 | S. cerevisiae deletion strains, locus YLR320W, strain mms22, stronger effect = lower value 0.989 | S. cerevisiae deletion strains, locus YLR330W, strain CHS5, stronger effect = lower value 0.999 | S. cerevisiae deletion strains, locus YLR342W, strain FKS1 (second series), stronger effect = lower value 1.01 | S. cerevisiae deletion strains, locus YLR342W, strain FKS1, stronger effect = lower value 0.985 | S. cerevisiae deletion strains, locus YLR357W, strain rsc2, stronger effect = lower value 0.996 | S. cerevisiae deletion strains, locus YLR370C, strain arc18, stronger effect = lower value 0.992 | S. cerevisiae deletion strains, locus YLR371W, strain rom2, stronger effect = lower value 1.01 | S. cerevisiae deletion strains, locus YLR384C, strain iki3, stronger effect = lower value 0.996 | S. cerevisiae deletion strains, locus YLR418C, strain cdc73, stronger effect = lower value 1.01 | S. cerevisiae deletion strains, locus YML016C, strain PPZ1, stronger effect = lower value 1.01 | S. cerevisiae deletion strains, locus YML032C, strain rad52, stronger effect = lower value 1.04 | S. cerevisiae deletion strains, locus YML120C, strain ndi1, stronger effect = lower value 0.973 | S. cerevisiae deletion strains, locus YML124C, strain tub3, stronger effect = lower value 1.01 | S. cerevisiae deletion strains, locus YMR058W, strain fet3, stronger effect = lower value 0.994 | S. cerevisiae deletion strains, locus YMR078C, strain ctf18, stronger effect = lower value 1.01 | S. cerevisiae deletion strains, locus YMR125W, strain sto1, stronger effect = lower value 1.01 | S. cerevisiae deletion strains, locus YMR129W, stronger effect = lower value 1 | S. cerevisiae deletion strains, locus YMR205C, strain PFK2, stronger effect = lower value 0.993 | S. cerevisiae deletion strains, locus YMR223W, strain ubp8, stronger effect = lower value 0.986 | S. cerevisiae deletion strains, locus YMR231W, strain pep5, stronger effect = lower value 0.991 | S. cerevisiae deletion strains, locus YMR263W, strain SAP30, stronger effect = lower value 1 | S. cerevisiae deletion strains, locus YMR307W, strain GAS1, stronger effect = lower value 1 | S. cerevisiae deletion strains, locus YNL067W, strain RPL9B, stronger effect = lower value 1.03 | S. cerevisiae deletion strains, locus YNL071W, strain lat1, stronger effect = lower value 1 | S. cerevisiae deletion strains, locus YNL128W, strain TEP1, stronger effect = lower value 0.982 | S. cerevisiae deletion strains, locus YNL153C, strain GIM3, stronger effect = lower value 1.01 | S. cerevisiae deletion strains, locus YNL183C, strain NPR1, stronger effect = lower value 0.994 | S. cerevisiae deletion strains, locus YNL209W, strain ssb2, stronger effect = lower value 1.02 | S. cerevisiae deletion strains, locus YNL233W, strain BNI4, stronger effect = lower value 1.01 | S. cerevisiae deletion strains, locus YNL248C, strain rpa49, stronger effect = lower value 1.01 | S. cerevisiae deletion strains, locus YNL250W, strain rad50, stronger effect = lower value 1.01 | S. cerevisiae deletion strains, locus YNL271C, strain bni1, stronger effect = lower value 1.01 | S. cerevisiae deletion strains, locus YNL298W, strain CLA4, stronger effect = lower value 1.01 | S. cerevisiae deletion strains, locus YNL307C, strain MCK1, stronger effect = lower value 1.02 | S. cerevisiae deletion strains, locus YNL322C, strain KRE1 (second series), stronger effect = lower value 1 | S. cerevisiae deletion strains, locus YNL322C, strain KRE1, stronger effect = lower value 0.992 | S. cerevisiae deletion strains, locus YNR049C, strain mso1, stronger effect = lower value 1 | S. cerevisiae deletion strains, locus YNR052C, strain pop2, stronger effect = lower value 1.02 | S. cerevisiae deletion strains, locus YOL006C, strain TOP1, stronger effect = lower value 1.04 | S. cerevisiae deletion strains, locus YOL012C, strain htz1 1.61 | S. cerevisiae deletion strains, locus YOL147C, strain pex11, stronger effect = lower value 1.01 | S. cerevisiae deletion strains, locus YOR001W, strain rrp6, stronger effect = lower value 0.966 | S. cerevisiae deletion strains, locus YOR061W, strain CKA2, stronger effect = lower value 1 | S. cerevisiae deletion strains, locus YOR069W, strain VPS5, stronger effect = lower value 1 | S. cerevisiae deletion strains, locus YOR070C, strain gyp1, stronger effect = lower value 1 | S. cerevisiae deletion strains, locus YOR080W, strain dia2, stronger effect = lower value 0.986 | S. cerevisiae deletion strains, locus YOR083W, strain WHI5, stronger effect = lower value 0.959 | S. cerevisiae deletion strains, locus YOR106W, strain vam3, stronger effect = lower value 0.987 | S. cerevisiae deletion strains, locus YOR136W, strain idh2, stronger effect = lower value 1.01 | S. cerevisiae deletion strains, locus YOR144C, strain elg1, stronger effect = lower value 1.01 | S. cerevisiae deletion strains, locus YOR184W, strain ser1, stronger effect = lower value 1 | S. cerevisiae deletion strains, locus YOR231W, strain MKK1, stronger effect = lower value 1.02 | S. cerevisiae deletion strains, locus YOR265W, strain rbl2, stronger effect = lower value 0.995 | S. cerevisiae deletion strains, locus YOR270C, strain vph1, stronger effect = lower value 1.02 | S. cerevisiae deletion strains, locus YOR290C, strain snf2, stronger effect = lower value 1 | S. cerevisiae deletion strains, locus YOR316C, strain cot1, stronger effect = lower value 1.01 | S. cerevisiae deletion strains, locus YPL051W, strain arl3, stronger effect = lower value 0.988 | S. cerevisiae deletion strains, locus YPL055C, strain LGE1, stronger effect = lower value 0.982 | S. cerevisiae deletion strains, locus YPL078C, strain atp4, stronger effect = lower value 0.959 | S. cerevisiae deletion strains, locus YPL106C, strain sse1, stronger effect = lower value 1.02 | S. cerevisiae deletion strains, locus YPL240C, strain hsp82, stronger effect = lower value 1.01 | S. cerevisiae deletion strains, locus YPL241C, strain CIN2, stronger effect = lower value 0.996 | S. cerevisiae deletion strains, locus YPL256C, strain CLN2, stronger effect = lower value 1.1 | S. cerevisiae deletion strains, locus YPR119W, strain clb2, stronger effect = lower value 1.01 | S. cerevisiae deletion strains, locus YPR141C, strain kar3, stronger effect = lower value 1.01 | S. cerevisiae deletion strains, locus YPR163C, strain tif3, stronger effect = lower value 1.02 | S. cerevisiae deletion strains, locus YPR167C, strain met16, stronger effect = lower value 1.01 | S. cerevisiae deletion strains, strain wtn01, stronger effect = lower value 1.03 | S. cerevisiae strains, strain wild type, stronger effect = lower value 0.998
